{
  "source": "PubChem BioAssay (NCI)",
  "note": "Compounds without any hit were thinned out: in the full panel of roughly 83,000, 20% have a hit.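 Results are percent growth after 48 hours of single-concentration exposure. 100 means growth as in untreated cells, lower positive values show inhibition; negative values down to -100 show cell death.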 A number with no mark means an inactive call. Activity calls are given as the source filed them. Rule for the calls: active = growth percent below 10; inactive = the rest.",
  "data": [
    {"tested_on": "K-562 leukemia", "assay": "NCI-60 one-dose screen, 48 h (100 = growth as untreated, 0 = no growth, -100 = all killed)", "conditions": "10 µM unless noted", "values": [
      {"smiles": "COc1cc(/C=C\\c2cc(OC)c(OC)c(OC)c2)cc(N/C=C\\C(=O)c2cc(OC)c(OC)c(OC)c2)c1OC", "growth": "16.2%"},
      {"smiles": "N#C[S-].[Au+].c1ccc(CN2[CH-]N(Cc3ccccc3)C(c3ccccc3)=C2c2ccccc2)cc1", "growth": "0.413% (active)"},
      {"smiles": "O=[N+]([O-])c1ccc(OP(=O)(CCl)N(CCCl)CCCl)cc1", "note": "(stereo unspecified)", "growth": "97.1%"},
      {"smiles": "O=C1CC2(CC3(Cl)C(Cl)=C(Cl)C2(Cl)C3(Cl)Cl)C(=O)O1", "note": "(stereo unspecified)", "growth": "97.9%"},
      {"smiles": "COc1cc2c(cc1OCCCCCn1c(-c3ccco3)nc3ccccc31)N=C[C@@H]1CCCN1C2=O", "growth": "5.85% (active)"},
      {"smiles": "O=C(O)c1ccc([S-])cc1.[Au+].c1ccc(CN2[CH-]N(Cc3ccccc3)C(c3ccccc3)=C2c2ccccc2)cc1", "growth": "-16.9% (active)"},
      {"smiles": "N#C[Se]Cc1cc(-c2ccccc2)n(-c2ccc(S(N)(=O)=O)cc2)n1", "growth": "4.33% (active)"},
      {"smiles": "COc1cc2c(cc1OCCCCn1c(-c3cccs3)nc3ccccc31)N=C[C@@H]1CCCN1C2=O", "growth": "-26.7% (active)"},
      {"smiles": "COc1ccc(/C=C\\c2cc(OC)c(OC)c(OC)c2)cc1OCC(=O)Nc1nc2ccc(F)cc2s1", "growth": "38.1%"},
      {"smiles": "O=C(Nc1ccc([N+](=O)[O-])cc1)C(Cl)(Cl)Cl", "growth": "98.2%"},
      {"smiles": "C[CH2][Sn]([Cl])([Cl])[CH2]C.Oc1ccccc1C=NCCN=Cc1ccccc1O", "growth": "84.2%"},
      {"smiles": "C[N+]12CN3CN(CN(C3)C1)C2", "growth": "198%"},
      {"smiles": "C[C@]12CC[C@@H]3c4ccc(Oc5nc(N6CC6)nc(N6CC6)n5)cc4CC[C@H]3[C@@H]1CCC2=O", "growth": "18%"},
      {"smiles": "c1ccc(COc2ccc3[nH]cc(CCN(Cc4ccccc4)Cc4ccccc4)c3c2)cc1", "growth": "71.1%"},
      {"smiles": "[Au+].[N-]=C=O.c1ccc(CN2[CH-]N(Cc3ccccc3)C(c3ccccc3)=C2c2ccccc2)cc1", "growth": "20.8%"},
      {"smiles": "CC1=C(CCCNS(C)(=O)=O)C2=C(C)C3(CC3)[C@@](C)(O)C(=O)C2=C1", "growth": "106%"},
      {"smiles": "C[C@]12CC[C@H]3[C@@H](CC[C@]4(O)C[C@@H](O[C@@H]5O[C@H](CO)[C@@H](O[C@@H]6OC[C@@H](O)[C@H](O)[C@H]6O)[C@H](O)[C@H]5O)CC[C@]34C=O)[C@@]1(O)CC[C@@H]2C1=CC(=O)OC1", "growth": "4.28% (active)"},
      {"smiles": "CN1C(=O)N[C@H]2[C@@H]3NC(=O)c4ccc(Br)n4[C@@H]3C[C@]21O", "growth": "-2.38% (active)"},
      {"smiles": "COC1OC(CO)C(O)C(O)[CH]1[Hg][O]C(C)=O", "note": "(stereo unspecified)", "growth": "27.3%"},
      {"smiles": "OCc1ccc2c(c1)OCO2", "growth": "101%"},
      {"smiles": "Nc1nnnc2nc[nH]c12", "growth": "4.73% (active)"},
      {"smiles": "CC1CCCC(C[N+](C)(C)C)C1=O", "note": "(stereo unspecified)", "growth": "88.3%"},
      {"smiles": "CNC(=O)Oc1cccc(C(F)(F)F)c1", "growth": "113%"},
      {"smiles": "COc1cc2c(cc1OCCCn1c(-c3ccccn3)nc3ccccc31)N=C[C@@H]1CCCN1C2=O", "growth": "17.4%"},
      {"smiles": "CCCCCCCOC(C(=O)OCCN(CC)CC)(c1ccccc1)c1ccccc1", "growth": "56.6%"},
      {"smiles": "CC(=O)OCC1O[C@@H]([S-])C(OC(C)=O)[C@H](OC(C)=O)[C@@H]1OC(C)=O.[Au+].c1ccc(CN2[CH-]N(Cc3ccccc3)C(c3ccccc3)=C2c2ccccc2)cc1", "growth": "1.59% (active)"},
      {"smiles": "COc1ccc(C(=O)c2sc3nc4c(cc3c2N)N2CCC4CC2)cc1OC", "growth": "73.3%"},
      {"smiles": "CC(CC1CCCCC1)NCc1ccccc1", "note": "(stereo unspecified)", "growth": "109%"},
      {"smiles": "COc1ccc(/C=C\\c2cc(OC)c(OC)c(OC)c2)cc1OCC(=O)Nc1nc2ccc(C(F)(F)F)cc2s1", "growth": "16%"},
      {"smiles": "O=C1CCC2(O)[C@@H]3Cc4ccc(O)c5c4[C@]2(CCN3Cc2ccoc2)C1O5", "note": "(stereo partly specified)", "growth": "93.9%"},
      {"smiles": "C/C(=C\\c1cc(C(F)(F)F)nn1CCNC(=O)OC(C)(C)C)[C@@H]1C[C@@H]2O[C@]2(C)CCC[C@H](C)[C@H](O)[C@@H](C)C(=O)C(C)(C)[C@@H](O)CC(=O)O1", "growth": "31.9%"},
      {"smiles": "CC(C)CCC(=O)O[C@H]1CC[C@H]2[C@@H]3CCC4=CC(=O)CC[C@]4(C)[C@H]3CC[C@]12C", "growth": "98.2%"},
      {"smiles": "ClCCN(CCCl)Cc1ccc(Nc2ccnc3cc(Cl)ccc23)cc1", "growth": "35.6%"},
      {"smiles": "COc1cc(NC(C)CCCNC2CN3CCC2CC3)c2ncccc2c1", "note": "(stereo unspecified)", "growth": "22.8%"},
      {"smiles": "C=CCCCN=C=S", "growth": "59.8%"},
      {"smiles": "CCN(CC)CCOC(=O)C(OC(C)C)(c1ccccc1)c1ccccc1", "growth": "97.3%"},
      {"smiles": "CCC1(C(C)C)C(=O)NC(=S)NC1=O", "growth": "107%"},
      {"smiles": "CC[C@]12C=CCN3CC[C@]4(C(=C(C(=O)OC)C1)Nc1cc(OC)c(OC(C)=O)cc14)[C@@H]32", "growth": "4.08% (active)"}
    ]},
    {"tested_on": "MALME-3M melanoma", "assay": "NCI-60 one-dose screen, 48 h (100 = growth as untreated, 0 = no growth, -100 = all killed)", "conditions": "10 µM unless noted", "values": [
      {"smiles": "COc1cc(/C=C\\c2cc(OC)c(OC)c(OC)c2)cc(N/C=C\\C(=O)c2cc(OC)c(OC)c(OC)c2)c1OC", "growth": "25.9%"},
      {"smiles": "N#C[S-].[Au+].c1ccc(CN2[CH-]N(Cc3ccccc3)C(c3ccccc3)=C2c2ccccc2)cc1", "growth": "-5.77% (active)"},
      {"smiles": "O=[N+]([O-])c1ccc(OP(=O)(CCl)N(CCCl)CCCl)cc1", "note": "(stereo unspecified)", "growth": "109%"},
      {"smiles": "O=C1CC2(CC3(Cl)C(Cl)=C(Cl)C2(Cl)C3(Cl)Cl)C(=O)O1", "note": "(stereo unspecified)", "growth": "101%"},
      {"smiles": "COc1cc2c(cc1OCCCCCn1c(-c3ccco3)nc3ccccc31)N=C[C@@H]1CCCN1C2=O", "growth": "-47.8% (active)"},
      {"smiles": "O=C(O)c1ccc([S-])cc1.[Au+].c1ccc(CN2[CH-]N(Cc3ccccc3)C(c3ccccc3)=C2c2ccccc2)cc1", "growth": "-68.6% (active)"},
      {"smiles": "N#C[Se]Cc1cc(-c2ccccc2)n(-c2ccc(S(N)(=O)=O)cc2)n1", "growth": "-47% (active)"},
      {"smiles": "COc1cc2c(cc1OCCCCn1c(-c3cccs3)nc3ccccc31)N=C[C@@H]1CCCN1C2=O", "growth": "-77% (active)"},
      {"smiles": "COc1ccc(/C=C\\c2cc(OC)c(OC)c(OC)c2)cc1OCC(=O)Nc1nc2ccc(F)cc2s1", "growth": "38.3%"},
      {"smiles": "O=C(Nc1ccc([N+](=O)[O-])cc1)C(Cl)(Cl)Cl", "growth": "97.6%"},
      {"smiles": "C[CH2][Sn]([Cl])([Cl])[CH2]C.Oc1ccccc1C=NCCN=Cc1ccccc1O", "growth": "95.6%"},
      {"smiles": "C[N+]12CN3CN(CN(C3)C1)C2", "growth": "111%"},
      {"smiles": "C[C@]12CC[C@@H]3c4ccc(Oc5nc(N6CC6)nc(N6CC6)n5)cc4CC[C@H]3[C@@H]1CCC2=O", "growth": "65.4%"},
      {"smiles": "c1ccc(COc2ccc3[nH]cc(CCN(Cc4ccccc4)Cc4ccccc4)c3c2)cc1", "growth": "91.3%"},
      {"smiles": "[Au+].[N-]=C=O.c1ccc(CN2[CH-]N(Cc3ccccc3)C(c3ccccc3)=C2c2ccccc2)cc1", "growth": "70%"},
      {"smiles": "CC1=C(CCCNS(C)(=O)=O)C2=C(C)C3(CC3)[C@@](C)(O)C(=O)C2=C1", "growth": "-63.1% (active)"},
      {"smiles": "C[C@]12CC[C@H]3[C@@H](CC[C@]4(O)C[C@@H](O[C@@H]5O[C@H](CO)[C@@H](O[C@@H]6OC[C@@H](O)[C@H](O)[C@H]6O)[C@H](O)[C@H]5O)CC[C@]34C=O)[C@@]1(O)CC[C@@H]2C1=CC(=O)OC1", "growth": "-25% (active)"},
      {"smiles": "CN1C(=O)N[C@H]2[C@@H]3NC(=O)c4ccc(Br)n4[C@@H]3C[C@]21O", "growth": "-27.3% (active)"},
      {"smiles": "COC1OC(CO)C(O)C(O)[CH]1[Hg][O]C(C)=O", "note": "(stereo unspecified)", "growth": "76.4%"},
      {"smiles": "OCc1ccc2c(c1)OCO2", "growth": "97.5%"},
      {"smiles": "Nc1nnnc2nc[nH]c12", "growth": "34.8%"},
      {"smiles": "CC1CCCC(C[N+](C)(C)C)C1=O", "note": "(stereo unspecified)", "growth": "76.5%"},
      {"smiles": "CNC(=O)Oc1cccc(C(F)(F)F)c1", "growth": "140%"},
      {"smiles": "COc1cc2c(cc1OCCCn1c(-c3ccccn3)nc3ccccc31)N=C[C@@H]1CCCN1C2=O", "growth": "-9.03% (active)"},
      {"smiles": "CCCCCCCOC(C(=O)OCCN(CC)CC)(c1ccccc1)c1ccccc1", "growth": "100%"},
      {"smiles": "CC(=O)OCC1O[C@@H]([S-])C(OC(C)=O)[C@H](OC(C)=O)[C@@H]1OC(C)=O.[Au+].c1ccc(CN2[CH-]N(Cc3ccccc3)C(c3ccccc3)=C2c2ccccc2)cc1", "growth": "-30.2% (active)"},
      {"smiles": "COc1ccc(C(=O)c2sc3nc4c(cc3c2N)N2CCC4CC2)cc1OC", "growth": "93%"},
      {"smiles": "CC(CC1CCCCC1)NCc1ccccc1", "note": "(stereo unspecified)", "growth": "88.9%"},
      {"smiles": "COc1ccc(/C=C\\c2cc(OC)c(OC)c(OC)c2)cc1OCC(=O)Nc1nc2ccc(C(F)(F)F)cc2s1", "growth": "43.8%"},
      {"smiles": "O=C1CCC2(O)[C@@H]3Cc4ccc(O)c5c4[C@]2(CCN3Cc2ccoc2)C1O5", "note": "(stereo partly specified)", "growth": "96.7%"},
      {"smiles": "C/C(=C\\c1cc(C(F)(F)F)nn1CCNC(=O)OC(C)(C)C)[C@@H]1C[C@@H]2O[C@]2(C)CCC[C@H](C)[C@H](O)[C@@H](C)C(=O)C(C)(C)[C@@H](O)CC(=O)O1", "growth": "70%"},
      {"smiles": "CC(C)CCC(=O)O[C@H]1CC[C@H]2[C@@H]3CCC4=CC(=O)CC[C@]4(C)[C@H]3CC[C@]12C", "growth": "84.2%"},
      {"smiles": "ClCCN(CCCl)Cc1ccc(Nc2ccnc3cc(Cl)ccc23)cc1", "growth": "57.4%"},
      {"smiles": "COc1cc(NC(C)CCCNC2CN3CCC2CC3)c2ncccc2c1", "note": "(stereo unspecified)", "growth": "81.3%"},
      {"smiles": "C=CCCCN=C=S", "growth": "76.7%"},
      {"smiles": "CCN(CC)CCOC(=O)C(OC(C)C)(c1ccccc1)c1ccccc1", "growth": "101%"},
      {"smiles": "CCC1(C(C)C)C(=O)NC(=S)NC1=O", "growth": "111%"},
      {"smiles": "CC[C@]12C=CCN3CC[C@]4(C(=C(C(=O)OC)C1)Nc1cc(OC)c(OC(C)=O)cc14)[C@@H]32", "growth": "112%"}
    ]}
  ]
}
